These results are taken from PubChem BioAssay.

Unmarked numbers belong to inactive results. The source made the active and inactive calls. Rule as the data show it, unless noted: active = inhibition above about 30%; inactive = the rest.

Experiment [1] concerns the target Nuclear receptor coactivator 3 (Homo sapiens) (UniProt Q9Y6Q9). The experiment in a line: NCOA3 GAL4-fusion reporter inhibition – cell-based, luminescence, quadruplicate, confirmation (AID 588792;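 active = mean inhibition over 43.08%, the solvent-only control mean plus 3 SD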;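 also: 0% = DMSO treated cells and 100% = gossypol at 36 µM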). The settings on record: HEK293 GAL4-SRC3 luciferase reporter, at 3.6 µM, active compounds read high.
Experiment [2] deals with transactivating tegument protein VP16 (Human herpesvirus 1), Gal4-VP16 luciferase reporter. The experiment in a line: repression of VP16-driven luciferase reporter – cell-based, luminescence, high throughput, counter-screen for SRC3 inhibitor project (AID 588794). The settings on record: mammalian cells, at 3.6 µM, active compounds read high. Background: Reporter assays use an easily measured gene product as a stand-in for the process of interest.

In general, inhibition refers to the relative decrease from the control value, in per cent.

Nuclear receptor coactivator 3 (Homo sapiens), sequence (Q9Y6Q9 whole entry, looked up, the tested form may be a part): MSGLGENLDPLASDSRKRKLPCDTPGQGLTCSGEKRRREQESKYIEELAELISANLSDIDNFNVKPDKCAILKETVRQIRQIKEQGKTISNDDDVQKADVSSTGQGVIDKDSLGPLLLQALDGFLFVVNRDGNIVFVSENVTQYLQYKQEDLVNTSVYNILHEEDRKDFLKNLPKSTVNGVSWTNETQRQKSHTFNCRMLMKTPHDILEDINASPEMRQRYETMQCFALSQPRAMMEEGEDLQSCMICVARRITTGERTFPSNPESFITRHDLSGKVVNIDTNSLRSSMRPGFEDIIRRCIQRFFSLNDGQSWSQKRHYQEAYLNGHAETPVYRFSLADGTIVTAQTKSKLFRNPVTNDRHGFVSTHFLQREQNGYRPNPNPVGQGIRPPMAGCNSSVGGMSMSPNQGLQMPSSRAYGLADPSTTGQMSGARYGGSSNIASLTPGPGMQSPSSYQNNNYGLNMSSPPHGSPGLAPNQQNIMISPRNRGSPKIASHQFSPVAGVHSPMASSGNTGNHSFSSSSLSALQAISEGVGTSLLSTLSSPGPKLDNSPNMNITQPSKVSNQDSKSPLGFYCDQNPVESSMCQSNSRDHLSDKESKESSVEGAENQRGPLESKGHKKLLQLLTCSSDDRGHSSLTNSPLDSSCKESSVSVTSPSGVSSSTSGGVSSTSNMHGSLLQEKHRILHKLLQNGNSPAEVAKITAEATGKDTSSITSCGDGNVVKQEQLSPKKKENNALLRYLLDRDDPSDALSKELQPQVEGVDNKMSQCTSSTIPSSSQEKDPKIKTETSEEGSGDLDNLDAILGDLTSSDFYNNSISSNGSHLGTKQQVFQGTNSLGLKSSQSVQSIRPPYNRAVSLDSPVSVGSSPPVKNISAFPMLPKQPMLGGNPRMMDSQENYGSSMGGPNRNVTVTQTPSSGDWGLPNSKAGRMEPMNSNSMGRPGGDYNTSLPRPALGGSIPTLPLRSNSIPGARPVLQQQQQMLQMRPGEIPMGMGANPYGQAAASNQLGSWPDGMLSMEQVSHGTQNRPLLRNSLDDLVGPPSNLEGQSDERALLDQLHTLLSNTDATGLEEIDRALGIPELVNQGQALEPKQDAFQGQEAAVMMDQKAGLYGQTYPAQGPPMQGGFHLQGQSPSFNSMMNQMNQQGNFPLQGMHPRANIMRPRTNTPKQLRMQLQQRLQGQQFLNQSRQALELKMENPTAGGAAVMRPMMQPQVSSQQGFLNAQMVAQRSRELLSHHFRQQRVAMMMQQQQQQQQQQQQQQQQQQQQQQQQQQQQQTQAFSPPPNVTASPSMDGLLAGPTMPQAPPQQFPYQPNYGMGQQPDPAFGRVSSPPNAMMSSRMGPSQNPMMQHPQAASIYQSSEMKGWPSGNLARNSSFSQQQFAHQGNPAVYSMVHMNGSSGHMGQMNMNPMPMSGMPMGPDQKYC

For `Cc1nn(C)c(C)c1CN(C)C(=O)c1cnn2c1NC(c1ccccc1)CC2C(F)(F)F` (stereo not given), the results for the inhibition in experiment [1] and in experiment [2] were 21.2% and 3.17%, respectively.

For `COCCN(CCOC)S(=O)(=O)c1ccc(C(=O)Nc2nc3c(s2)CCc2ccccc2-3)cc1`, the inhibition in experiment [1] was 0.71%; in experiment [2], 0.01%.

As for `COc1cccc(C(=O)Oc2c(Br)cc(Br)cc2/C=N/NC(=O)c2cc(C)[nH]n2)c1`, the inhibition in experiment [1] and in experiment [2] was 18.3% throughout.

Take `O=C(NN=Cc1ccccc1O)c1cccc([N+](=O)[O-])c1`: the values for the inhibition in experiment [1] and in experiment [2] were 52.8% (active) and 51.8% (active), respectively.

As for `COc1ccc(C(Cl)=C(C=O)c2ccc(OC)c(OC)c2)cc1OC`, the inhibition in experiment [1] is 22.3%; in experiment [2], -10.7%.

Turning to `O=C(NCCc1cn2ccccc2n1)c1cc(COc2ccc3ncccc3c2)on1`, the inhibition in experiment [1] was -5.01%; in experiment [2] it was 18.4%.

As for `Oc1c(CN2CCCCC2)cc(COCc2ccccc2)c2cccnc12`, the inhibition in experiment [1] was 75.2% (active); in experiment [2], 66.7% (active).

Turning to `O=C(NNc1ccccc1)c1ccc(Cl)c(Cl)c1`, the inhibition was 19.8% in experiment [1] and 58.7% (active) in experiment [2].

Take `Cc1c(P(=S)(c2ccccc2)c2ccccc2)[n+]2ccccc2n1CCc1ccccc1`: the inhibition in experiment [1] is 25.9%; in experiment [2], 22%.

Take `CCOc1ccc(-c2cc(C)n3nc(C(N)=O)cc3n2)cc1`: the inhibition was 32.9% in experiment [1] and 23.3% in experiment [2].

`Nc1ncnc(Sc2ccc(Cl)cc2)c1[N+](=O)[O-]`: the inhibition in experiment [1] is 13.4%; in experiment [2] it was 9.09%.

`CCOC(=O)c1ccc2nc(Nc3nc4ccc(F)cc4s3)sc2c1`: the values for the inhibition in experiment [1] and in experiment [2] were 15.2% and 3.4%, respectively.

With `Cc1cc(C)n(CCC(=O)N/N=C/c2ccccc2O)n1`, the inhibition is 18% in experiment [1] and 4.14% in experiment [2].

For the compound `Cc1ccc(C)c(N2CCN(C(=O)C34CC5CC(C3)CC(n3nnc(C)n3)(C5)C4)CC2)c1`, the inhibition is 3.92% in experiment [1] and 29.6% (active) in experiment [2].

In the case of `CCc1ccc(C(=O)COC(=O)c2cncc(Br)c2)cc1`, the inhibition in experiment [1] is 10.2%; in experiment [2], 7.77%.

On to `Cc1ccc(S(=O)(=O)NCc2ccc(C(=O)N3CCN(c4ccc([N+](=O)[O-])cc4)CC3)cc2)cc1`, for which the inhibition in experiment [1] is 17%; in experiment [2] it was 36.9% (active).

Regarding `Cc1oc(S(=O)(=O)N(C)C)cc1C(=O)Nc1ccc(Cl)cc1`, the inhibition in experiment [1] was -1.4%; in experiment [2] it was 8.66%.

Regarding `O=[N+]([O-])c1ccc(S(=O)(=O)CC2CSc3nc4ccccc4n32)cc1` (stereo not given), the inhibition is 15.6% in experiment [1] and 18.6% in experiment [2].

Turning to `CC(C(=O)c1ccc(-c2ccccc2)cc1)[n+]1ccccc1` (stereo not given), the inhibition in experiment [1] was 5.63%; in experiment [2], 19.5%.

Turning to `Cc1cccc(Oc2sc(C(=O)c3ccccc3)c(N)c2C#N)c1`, the inhibition in experiment [1] was 34.8%; in experiment [2], 5.81%.

As to `O=C(NNc1ccc(O)cc1)c1ccc(Br)cc1`, the inhibition in experiment [1] is 31.5%; in experiment [2], 63.4% (active).

As for `CCCCCn1c(=O)[nH]c2cc(C(=O)N3CCN(c4ccc(C(C)=O)cc4)CC3)ccc2c1=O`, the inhibition in experiment [1] is 0.25%; in experiment [2] it was 21.7%.

Turning to `COc1ccc(C(=O)Nc2c(-c3cccs3)c(=O)c3ccccc3n2C)cc1`, the inhibition in experiment [1] is -10.2%; in experiment [2] it was 7.07%.

Take `CC(=O)Nc1ccc(S(=O)(=O)Oc2ccccc2N2CCCCC2)cc1`: the inhibition in experiment [1] is -3.48%; in experiment [2], 0.67%.

For `c1cncc(CNc2ncnc3sc4c(c23)CCC4)c1`, the inhibition was 23.1% in experiment [1] and 9.1% in experiment [2].

Regarding `C[C@H](NS(=O)(=O)c1ccc(Cl)cc1)C(=O)OCC(=O)NC(=O)Nc1ccc2c(c1)OCCO2`, the inhibition was -39.7% in experiment [1] and -25.8% in experiment [2].

As for `COc1ccc2c(=O)c3c(=O)n(CCc4ccccc4)c(C(C)C)nc3oc2c1`, the values for the inhibition in experiment [1] and in experiment [2] were 4.29% and 17.5%, respectively.

For the compound `Cc1ccc(CNC(=O)c2ccc3c(=O)c(O)c(-c4ccc(C)cc4)[nH]c3c2)cc1`, the figures for the inhibition in experiment [1] and in experiment [2] were 28.5% and 8.89%, respectively.

As for `Cc1cccc(NC(=S)N(CCCN2CCOCC2)Cc2cn(C)c3ccccc23)c1`, the inhibition in experiment [1] is -2.78%; in experiment [2], -2.77%.

On to `CC1CCc2c(sc(NC(=O)c3ccco3)c2C(=O)O)C1` (stereo not given), for which the inhibition in experiment [1] is 18.1%; in experiment [2] it was 36.3% (active).

As to `CS(=O)c1nc(-c2ccc(Br)cc2)cc(-c2ccccc2)c1C#N` (stereo not given), the inhibition in experiment [1] was 43.9% (active); in experiment [2], 26.6%.

On to `O=C(N/N=C/c1ccc(O)cc1O)c1ccc(NC(=O)C2CCCCC2)cc1`, for which the inhibition was 9.15% in experiment [1] and 10.4% in experiment [2].

Consider `Cc1sc2ncnc(Sc3nnnn3-c3ccccc3)c2c1C`, for which the inhibition in experiment [1] was 0.37%; in experiment [2], -6.56%.

Turning to `S=C(Nc1cccc2ccccc12)NN1CCCCCC1`, the inhibition is 43.8% (active) in experiment [1] and 33% (active) in experiment [2].

Turning to `COc1ccc(CCNC(=O)C2CCCN(S(C)(=O)=O)C2)cc1OC` (stereo not given), the inhibition is -14% in experiment [1] and -3.27% in experiment [2].

With `CN(C)c1cc[n+](CC(=O)Nc2ccc(Oc3ccccc3)cc2)cc1`, the figures for the inhibition in experiment [1] and in experiment [2] were 15.7% and 20.2%, respectively.

For `COCCNC(=O)c1cc(-c2ccccn2)nc2ccc(S(=O)(=O)N3CCC(C)CC3)cc12`, the values for the inhibition in experiment [1] and in experiment [2] were 30.4% and 0.64%, respectively.

Consider `O=C(NCc1cccs1)C1CCN(S(=O)(=O)c2ccccc2F)CC1`, for which the inhibition in experiment [1] was 0.65%; in experiment [2], -0.48%.

With `Cc1ccsc1C(=O)C1CCCN(Cc2cccn2-c2ccc(Cl)cn2)C1` (stereo not given), the inhibition in experiment [1] is -3.2%; in experiment [2] it was 23.2%.

Consider `COc1ccc2nc(C)cc(SCC(=O)N/N=C/c3ccc(O)cc3O)c2c1`, for which the inhibition in experiment [1] is 24.1%; in experiment [2], 18.7%.

As for `Cc1ccc(-c2c[n+]3c(n2-c2ccccc2)SCC3)cc1`, the inhibition in experiment [1] is 8.17%; in experiment [2] it was 24.7%.

Regarding `CCC(C)(C(=O)NC1CCCC1)N(C(=O)CNC(C)=O)c1ccc(C)cc1` (stereo not given), the inhibition in experiment [1] was 0.65%; in experiment [2], -7.27%.

Take `COc1ccc(C(C(=O)NC2CCCCC2)N(C(=O)CCl)c2ccc(Cl)cc2)cc1` (stereo not given): the inhibition in experiment [1] is 54.1% (active); in experiment [2], 24.8%.

For the compound `CCN(CC)c1ccc(/C=N/NC(=O)c2ccc3nc[nH]c3c2)c(O)c1`, the figures for the inhibition in experiment [1] and in experiment [2] were 51.3% (active) and 50.6% (active), respectively.

On to `CCOc1ccc(N2C(=O)/C(=C/c3cc(OC)c(OC)c(OC)c3)N(CC(=O)OC)C2=S)cc1`, for which the inhibition is 18.9% in experiment [1] and 12.7% in experiment [2].
